Drawing on PubChem BioAssay (EPA / NIEHS), this text covers outcome and AC50 for 38 molecules.

Calls of active or inactive are those of the source. Rule for the calls: active = hit-call score of the fitted dose curve at least 0.9, where 1 is the maximum; inactive = score below 0.9.

The target of one assay is Hepatocyte nuclear factor 6 (Homo sapiens) (UniProt Q9UBC0). The assay is described as follows: ATG_HNF6_CIS: Attagene CIS-FACTORIAL HepG2 Assay for human Hepatocyte Nuclear Factor 6 (HNF6) (AID 2282952). As to conditions: HepG2 Attagene cis-factorial HNF6 reporter transcription; actives raise or lower the signal. The method, boiled down: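 First, HepG2 cells were transfected with the multiplexed cis reporter library and dosed with chemical for 24 h. Next, RNA was reverse-transcribed, PCR-amplified and fluorescently labelled. Finally, HpaI-digested fragments were read by capillary electrophoresis.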
Hepatocyte nuclear factor 6 (Homo sapiens), sequence (Q9UBC0 whole entry, looked up, the tested form may be a part): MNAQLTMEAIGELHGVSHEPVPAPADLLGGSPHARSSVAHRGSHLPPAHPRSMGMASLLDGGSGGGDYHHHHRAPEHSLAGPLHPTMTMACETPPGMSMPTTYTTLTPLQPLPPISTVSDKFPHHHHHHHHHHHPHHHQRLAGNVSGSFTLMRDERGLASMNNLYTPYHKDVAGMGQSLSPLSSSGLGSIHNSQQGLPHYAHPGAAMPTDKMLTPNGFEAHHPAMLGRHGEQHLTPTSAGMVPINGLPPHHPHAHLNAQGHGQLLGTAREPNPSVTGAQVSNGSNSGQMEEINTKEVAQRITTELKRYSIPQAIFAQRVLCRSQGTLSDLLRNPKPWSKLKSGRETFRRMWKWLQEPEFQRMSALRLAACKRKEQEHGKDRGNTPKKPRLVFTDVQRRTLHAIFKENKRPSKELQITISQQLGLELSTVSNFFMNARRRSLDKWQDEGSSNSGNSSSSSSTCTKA
With `O=c1cc(-c2ccccc2)oc2ccc3ccccc3c12`, the outcome was inactive.
With `O=C(Nc1ccc(Cl)c(Cl)c1)c1cc(Cl)cc(Cl)c1O`, the molecule was called inactive.
Turning to `c1ccc2c(c1)CCC2`, the outcome was inactive.
The same measure, in the same setting: the same measure for `O=C1Cc2ccccc2N1c1c(Cl)cccc1Cl`: “inactive”.
One may read the AC50 as the midpoint of the concentration-response curve, whichever way the signal moves. Consider `Clc1ccc(Nc2nnc(Cc3ccncc3)c3ccccc23)cc1`, for which the AC50 was 17.9 µM (active).
Regarding `Brc1cc(Br)c(Oc2c(Br)cc(Br)c(Br)c2Br)cc1Br`, the result was inactive.
As to `C=CC(=O)OCCC(F)(F)C(F)(F)C(F)(F)C(F)(F)C(F)(F)C(F)(F)F`, the outcome was inactive.
With `O=C(C=C(O)C(F)(F)F)C(F)(F)F`, the call was inactive.
On the same count and under the same terms, for `Nc1cc(Cl)c(-c2cc(Cl)c(N)cc2Cl)cc1Cl` the value was “inactive”.
Regarding `CCC(=O)C=Cc1ccc(OC)cc1`, the AC50 was 124 µM (active).
Consider `COC(O)c1ccccc1` (stereo unspecified), for which the outcome was inactive.
Still for that read-out and setting: the same measure for `CC1CCC(C(=O)O)CC1` (stereo unspecified): “inactive”; for `CC1CNCC(C)O1` (stereo unspecified): “inactive”; for `Cc1ccc(N=Nc2c(O)ccc3ccccc23)c(C)c1`: “inactive”.
On to `Nc1ccc(O)c(C(=O)O)c1`, for which the outcome was inactive.
On to `Cc1[nH]nc2c1N=C(c1ccccc1Cl)c1cc([N+](=O)[O-])ccc1N2`, for which the call was inactive.
Consider `O=C(O)C(=O)O`, for which the call was inactive.
On to `CCc1cccc(CC)c1N(COC)C(=O)CS(=O)(=O)O`, for which the outcome was inactive.
Take `Clc1ccc2c(Cl)ccnc2c1`: the outcome was inactive.
`COC1=CC(=O)C[C@@H](C)[C@]12Oc1c(Cl)c(OC)cc(OC)c1C2=O`: the outcome was inactive.
The same measure, in the same setting: the same measure for `O=C(Nc1cccc([N+](=O)[O-])c1)c1cc2ccccc2cc1O`: “inactive”.
`CCc1cccc(CC)c1NC(=O)C(=O)O`: the call was inactive.
Consider `O=CC(F)(F)C(F)(F)C(F)(F)F`, for which the call was inactive.
Same read-out and setting: the same measure for `CCCCCCc1ccc(N)cc1`: “inactive”; for `COc1cccc(O)c1`: “inactive”.
On to `FC(F)(F)C1(F)C(F)(F)C(F)(F)C(F)(F)C1(F)F`, for which the outcome was inactive.
As for `C=CC(=O)OCCC(F)(F)C(F)(F)C(F)(F)C(F)(F)C(F)(F)C(F)(F)C(F)(F)C(F)(F)F`, the result was inactive.
On the same count and under the same terms, the same measure for `CCCCCc1ccc(O)cc1`: “inactive”; for `O=C1OC(=O)c2cc(-c3ccc4c(c3)C(=O)OC4=O)ccc21`: “inactive”.
With `FC(F)(F)C(F)(F)C(F)(F)C(F)(F)I`, the molecule was called inactive.
Take `OCCN1CN(CCO)CN(CCO)C1`: the molecule was classed as inactive.
In the case of `Oc1c(Cl)cc(Cl)cc1Sc1cc(Cl)cc(Cl)c1O`, the call was inactive.
As to `COc1cc([N+](=O)[O-])ccc1N`, the outcome was inactive.
Consider `CC(C)(c1ccc(Oc2ccc(N)cc2)cc1)c1ccc(Oc2ccc(N)cc2)cc1`, for which the call was inactive.
`CCCC=O`: the molecule was called inactive.
As to `CCCCCCCCC(C)=O`, the molecule was called inactive.
`NC(C(F)(F)F)C(F)(F)F`: the result was inactive.
For `Cc1ccc(C)c(S(=O)(=O)O)c1`, the outcome was inactive.

For a further assay, the target named is Heat shock factor protein 1 (Homo sapiens) (UniProt Q00613). The assay is described as follows: ATG_HSE_CIS: Attagene CIS-FACTORIAL HepG2 Assay for human Heat Shock Transcription Factor 1 (HSE) (AID 2282953). As to conditions: HepG2 HSE cis-reporter, Attagene RNA transcription; actives raise or lower the signal. The method, boiled down: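 Using HepG2 with transfected cis-driven reporter constructs, compound effects on endogenous factor activity are scored as reporter mRNA change at 24 h. Detection: RT-PCR, HpaI digestion, capillary electrophoresis; bidirectional fitting to DMSO.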
Heat shock factor protein 1 (Homo sapiens), sequence (Q00613 whole entry, looked up): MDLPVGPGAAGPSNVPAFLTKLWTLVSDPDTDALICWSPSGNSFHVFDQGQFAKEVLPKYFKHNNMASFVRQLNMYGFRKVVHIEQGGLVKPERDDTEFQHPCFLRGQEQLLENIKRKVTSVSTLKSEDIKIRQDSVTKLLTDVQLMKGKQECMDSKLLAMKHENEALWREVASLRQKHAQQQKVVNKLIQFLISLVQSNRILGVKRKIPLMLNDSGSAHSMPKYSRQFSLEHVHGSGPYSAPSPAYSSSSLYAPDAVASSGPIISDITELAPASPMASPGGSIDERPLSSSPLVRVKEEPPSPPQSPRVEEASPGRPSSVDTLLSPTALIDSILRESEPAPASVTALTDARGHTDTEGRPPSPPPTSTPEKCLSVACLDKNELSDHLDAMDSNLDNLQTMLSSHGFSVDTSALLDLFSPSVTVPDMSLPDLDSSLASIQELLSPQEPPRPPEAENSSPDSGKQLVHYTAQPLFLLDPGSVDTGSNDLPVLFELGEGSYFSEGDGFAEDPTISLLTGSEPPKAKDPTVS
In the case of `O=c1cc(-c2ccccc2)oc2ccc3ccccc3c12`, the molecule was classed as inactive.
On to `O=C(Nc1ccc(Cl)c(Cl)c1)c1cc(Cl)cc(Cl)c1O`, for which the half-maximal activity concentration (AC50) was 52 µM (active).
On to `c1ccc2c(c1)CCC2`, for which the molecule was classed as inactive.
Consider `O=C1Cc2ccccc2N1c1c(Cl)cccc1Cl`, for which the AC50 is 130 µM (active).
Same read-out and setting: the same measure for `Clc1ccc(Nc2nnc(Cc3ccncc3)c3ccccc23)cc1`: 75.2 µM (active).
Turning to `Brc1cc(Br)c(Oc2c(Br)cc(Br)c(Br)c2Br)cc1Br`, the result was inactive.
Same read-out and setting: the same measure for `C=CC(=O)OCCC(F)(F)C(F)(F)C(F)(F)C(F)(F)C(F)(F)C(F)(F)F`: “inactive”; for `O=C(C=C(O)C(F)(F)F)C(F)(F)F`: “inactive”.
Consider `Nc1cc(Cl)c(-c2cc(Cl)c(N)cc2Cl)cc1Cl`, for which the AC50 is 18.1 µM (active).
Consider `CCC(=O)C=Cc1ccc(OC)cc1`, for which the AC50 is 145 µM (active).
With `COC(O)c1ccccc1` (stereo unspecified), the outcome was inactive.
For the molecule `CC1CCC(C(=O)O)CC1` (stereo unspecified), the molecule was called inactive.
Regarding `CC1CNCC(C)O1` (stereo unspecified), the call was inactive.
On to `Cc1ccc(N=Nc2c(O)ccc3ccccc23)c(C)c1`, for which the AC50 was 3.78 µM (active).
On to `Nc1ccc(O)c(C(=O)O)c1`, for which the molecule was called inactive.
For the molecule `Cc1[nH]nc2c1N=C(c1ccccc1Cl)c1cc([N+](=O)[O-])ccc1N2`, the outcome was inactive.
Consider `O=C(O)C(=O)O`, for which the result was inactive.
Take `CCc1cccc(CC)c1N(COC)C(=O)CS(=O)(=O)O`: the call was inactive.
In the case of `Clc1ccc2c(Cl)ccnc2c1`, the molecule was classed as inactive.
Take `COC1=CC(=O)C[C@@H](C)[C@]12Oc1c(Cl)c(OC)cc(OC)c1C2=O`: the molecule was called inactive.
For the molecule `O=C(Nc1cccc([N+](=O)[O-])c1)c1cc2ccccc2cc1O`, the call was inactive.
On the same count and under the same terms, the same measure for `CCc1cccc(CC)c1NC(=O)C(=O)O`: “inactive”; for `O=CC(F)(F)C(F)(F)C(F)(F)F`: “inactive”; for `CCCCCCc1ccc(N)cc1`: “inactive”.
As to `COc1cccc(O)c1`, the result was inactive.
As for `FC(F)(F)C1(F)C(F)(F)C(F)(F)C(F)(F)C1(F)F`, the molecule was called inactive.
Regarding `C=CC(=O)OCCC(F)(F)C(F)(F)C(F)(F)C(F)(F)C(F)(F)C(F)(F)C(F)(F)C(F)(F)F`, the outcome was inactive.
Turning to `CCCCCc1ccc(O)cc1`, the AC50 is 33.4 µM (active).
As for `O=C1OC(=O)c2cc(-c3ccc4c(c3)C(=O)OC4=O)ccc21`, the molecule was called inactive.
With `FC(F)(F)C(F)(F)C(F)(F)C(F)(F)I`, the molecule was classed as inactive.
As to `OCCN1CN(CCO)CN(CCO)C1`, the AC50 is 178 µM (active).
Take `Oc1c(Cl)cc(Cl)cc1Sc1cc(Cl)cc(Cl)c1O`: the AC50 is 18.3 µM (active).
For `COc1cc([N+](=O)[O-])ccc1N`, the outcome was inactive.
Same read-out and setting: the same measure for `CC(C)(c1ccc(Oc2ccc(N)cc2)cc1)c1ccc(Oc2ccc(N)cc2)cc1`: “inactive”; for `CCCC=O`: “inactive”; for `CCCCCCCCC(C)=O`: “inactive”.
In the case of `NC(C(F)(F)F)C(F)(F)F`, the outcome was inactive.
As to `Cc1ccc(C)c(S(=O)(=O)O)c1`, the outcome was inactive.
